Where “and” joins values, the source holds several entries; their conditions need not be identical. Equal values may be shown once. Screen size: about 5,500 compounds; about 2,000 (36%) were called active. About 18% were inconclusive and are not listed. No stated cut-off is given here; in the data, active means normalized growth mostly below about 0.91 (no sharp cut-off); inconclusive means no clear call, values can overlap the other calls; inactive means mostly above about 0.92. This is one part of the list.
Experiment: chemical genetic growth profiling, strain panel (AID 1159580);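 further: tested at 20 µM; growth read once vehicle control cultures reached saturation at 30 °C; 1 = growth at the plate median or of vehicle wells; lower values mean less growth of the strain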
Settings: S. cerevisiae deletion strains, growth OD

Measured: normalized growth

CCc1ccc(CCOc2ccc(CC3SC(=O)NC3=O)cc2)nc1 (configuration not stated)
inactive: locus YAL013W, strain DEP1, hits give low values 1.01 | locus YAL021C, strain ccr4, hits give low values 1.03 | locus YAL026C, strain drs2, hits give low values 1.01 | locus YAL030W, strain snc1, hits give low values 0.999 | locus YBL061C, strain skt5, hits give low values 1.01 | locus YBR009C, strain hhf1, hits give low values 1 | locus YBR021W, strain FUR4, hits give low values 1 | locus YBR023C, strain chs3, hits give low values 1 | locus YBR171W, strain sec66, hits give low values 1.02 | locus YBR229C, strain ROT2, hits give low values 0.993 | locus YBR231C, strain swc5, hits give low values 0.999 | locus YBR279W, strain paf1, hits give low values 1 | locus YCL011C, strain gbp2, hits give low values 1 | locus YCL016C, strain dcc1, hits give low values 1 | locus YCL029C, strain bik1, hits give low values 0.996 | locus YCL061C, strain MRC1, hits give low values 1.01 | locus YCL069W, strain vba3, hits give low values 1.01 | locus YCR088W, strain abp1, hits give low values 1.01 | locus YDL005C, strain med2, hits give low values 1 | locus YDL035C, strain GPR1, hits give low values 0.983 | locus YDL040C, strain nat1, hits give low values 0.99 | locus YDL074C, strain BRE1, hits give low values 0.974 | locus YDL101C, strain DUN1, hits give low values 1.01 | locus YDL134C, strain PPH21, hits give low values 0.998 | locus YDL185W, strain tfp1, hits give low values 1 | locus YDL192W, strain arf1, hits give low values 0.996 | locus YDR001C, strain nth1, hits give low values 1.01 | locus YDR069C, strain doa4, hits give low values 1.03 | locus YDR101C, strain arx1, hits give low values 0.995 | locus YDR137W, strain rgp1, hits give low values 0.916 | locus YDR150W, strain NUM1, hits give low values 1.01 | locus YDR159W, strain sac3, hits give low values 1.01 | locus YDR162C, strain NBP2, hits give low values 1.02 | locus YDR195W, strain ref2 0.995 | locus YDR297W, strain sur2, hits give low values 1.02 | locus YDR318W, strain mcm21, hits give low values 0.994 | locus YDR334W, strain swr1, hits give low values 1.02 | locus YDR335W, strain msn5, hits give low values 1.02 | locus YDR388W, hits give low values 0.989 | locus YDR392W, strain spt3, hits give low values 1 | locus YDR502C, strain sam2, hits give low values 0.994 | locus YEL003W, strain gim4, hits give low values 1.02 | locus YEL037C, strain rad23, hits give low values 1.01 | locus YEL061C, strain CIN8 (second series), hits give low values 1 | locus YEL061C, strain CIN8, hits give low values 1.02 | locus YER015W, strain faa2, hits give low values 1.01 | locus YER016W, strain bim1, hits give low values 1.01 | locus YER110C, hits give low values 0.997 | locus YER111C, strain swi4, hits give low values 1 | locus YER155C, strain BEM2 (second series), hits give low values 1.05 | locus YER155C, strain BEM2, hits give low values 0.995 | locus YER167W, strain BCK2, hits give low values 1 | locus YFR010W, strain ubp6, hits give low values 1.02 | locus YGL078C, strain dbp3, hits give low values 0.988 | locus YGL086W, strain mad1, hits give low values 0.996 | locus YGL167C, strain pmr1, hits give low values 1 | locus YGL173C, strain kem1, hits give low values 1.02 | locus YGL227W, strain vid30, hits give low values 0.995 | locus YGL240W, strain doc1, hits give low values 1.02 | locus YGL248W, strain PDE1, hits give low values 0.999 | locus YGL253W, strain hxk2, hits give low values 0.993 | locus YGR078C, strain PAC10, hits give low values 1.06 | locus YGR135W, strain pre9, hits give low values 0.993 | locus YGR229C, strain SMI1, hits give low values 1.01 | locus YGR252W, strain gcn5, hits give low values 0.946 | locus YHR013C, strain ard1, hits give low values 1.03 | locus YHR027C, strain rpn1, hits give low values 1.02 | locus YHR030C, strain SLT2, hits give low values 1 and 0.969 | locus YHR079C, strain IRE1 (second series), hits give low values 0.993 | locus YHR079C, strain IRE1, hits give low values 0.959 | locus YHR094C, strain hxt1, hits give low values 0.988 | locus YHR129C, strain ARP1, hits give low values 0.999 | locus YHR142W, strain chs7, hits give low values 1.01 | locus YHR200W, strain rpn10, hits give low values 0.995 | locus YIL066C, strain RNR3, hits give low values 1.01 | locus YIL073C, strain SPO22, hits give low values 1.05 | locus YIL125W, strain kgd1, hits give low values 0.988 | locus YIR030C, strain dcg1, hits give low values 0.994 | locus YJL092W, strain hpr5, hits give low values 1 | locus YJL095W, strain BCK1 (second series), hits give low values 0.998 | locus YJL095W, strain BCK1, hits give low values 0.979 and 1.01 | locus YJL115W, strain asf1, hits give low values 1 | locus YJL129C, strain trk1, hits give low values 1.02 | locus YJL134W, strain LCB3, hits give low values 1 | locus YJL154C, strain vps35, hits give low values 1.02 | locus YJL164C, strain tpk1, hits give low values 0.991 | locus YJL166W, strain qcr8, hits give low values 1.02 | locus YJL168C, strain set2, hits give low values 0.99 | locus YJL187C, strain SWE1 (second series), hits give low values 1.01 | locus YJL187C, strain SWE1, hits give low values 1.01 | locus YJR043C, strain POL32, hits give low values 0.991 | locus YJR066W, strain TOR1, hits give low values 0.942

Source: PubChem BioAssay AID1159580 (chemical genetic matrix, 2015)
